The full ranking holds about 16,000 sequences; the median of “rpm ratio (pull-down/input)” is about 0.5, and the highest 2% start at about 5.5. This excerpt belongs to a sample that is enriched for the highest values.
What follows are sequences tested against T1, MBP-FoxP3dN (Mus musculus, UniProt Q99JB6 188-423) (assay: PD-seq (MBP pull-down with sequencing); 20 mM Tris-HCl pH 7.5, 100 mM NaCl, 1.5 mM MgCl2, 0.4 uM protein, 0.1 uM dsDNA library, 30 min, room temperature, amylose pull-down; high values mean tight binding). Details: protein: recombinant; tags: His6-MBP; chain copies: 2; dsDNA, one strand shown.
T1 sequence: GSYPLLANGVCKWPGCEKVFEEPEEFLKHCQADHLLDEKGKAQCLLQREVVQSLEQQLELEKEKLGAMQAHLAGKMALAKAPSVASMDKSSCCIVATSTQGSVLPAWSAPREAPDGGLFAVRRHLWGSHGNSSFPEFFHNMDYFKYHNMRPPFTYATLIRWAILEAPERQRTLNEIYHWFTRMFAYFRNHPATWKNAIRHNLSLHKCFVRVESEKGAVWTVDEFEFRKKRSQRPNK
Method in brief: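 Binding is given as reads-per-million enrichment, pull-down over input, with replicates pooled. The bait was an N-terminus-lacking mouse FoxP3 or FoxP1 fragment with a His6-MBP tag, expressed in E. coli and used at 0.4 µM with 0.1 µM Klenow-filled degenerate double-stranded DNA library for 30 min at room temperature in Tris pH 7.5 buffer with NaCl and MgCl2. Amylose resin pull-down with three washes was followed by proteinase K release, PCR barcoding and Illumina sequencing.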
“GATGATTGTTCTCCCAGCTGATGAATTGTTATTGTCGAGTAAACAAATTTTCCTAATCTTTCTGTTCAAGCGCCATCTAC” was tested, and the binding signal was 6.63 RPM ratio (pull-down/input). In the case of “GATGATTGTTCTCCCAGCTGATGAATTGACGCATTCGAGTAAACAAATTTTCCTAATCTTTCTGTTCAAGCGCCATCTAC”, the binding signal is reported as 5.74 RPM ratio (pull-down/input). With “GATGATTGTTCTCCCAGCTGATGAATTTTGTTTCTCGAGTAAACAAATTTTCCTAATCTTTCTGTTCAAGCGCCATCTAC” the binding signal was 5.54 RPM ratio (pull-down/input). For “GATGATTGTTCTCCCAGCTGATGAATTGTTTGATTCGAGTAAACAAATTTTCCTAATCTTTCTGTTCAAGCGCCATCTAC”, the binding signal was 2.06 RPM ratio (pull-down/input). With “GATGATTGTTCTCCCAGCTGATGAATTAGTAGTTTCGAGTAAACAAATTTTCCTAATCTTTCTGTTCAAGCGCCATCTAC” the binding signal was 1.93 RPM ratio (pull-down/input). “GATGATTGTTCTCCCAGCTGATGAATTACGTGGGTCGAGTAAACAAATTTTCCTAATCTTTCTGTTCAAGCGCCATCTAC” was tested, and the binding signal was 0.527 RPM ratio (pull-down/input). “GATGATTGTTCTCCCAGCTGATGAATTTTTAGCATCGAGTAAACAAATTTTCCTAATCTTTCTGTTCAAGCGCCATCTAC” was tested, and the binding signal was 0.918 RPM ratio (pull-down/input). For “GATGATTGTTCTCCCAGCTGATGAATTCCGTCAATCGAGTAAACAAATTTTCCTAATCTTTCTGTTCAAGCGCCATCTAC”, the binding signal was 0.393 RPM ratio (pull-down/input). “GATGATTGTTCTCCCAGCTGATGAATTTTGGGCATCGAGTAAACAAATTTTCCTAATCTTTCTGTTCAAGCGCCATCTAC” was tested, and the binding signal was 0.782 RPM ratio (pull-down/input). “GATGATTGTTCTCCCAGCTGATGAATTGTGTATGTCGAGTAAACAAATTTTCCTAATCTTTCTGTTCAAGCGCCATCTAC” was tested, and the binding signal was 5.84 RPM ratio (pull-down/input). “GATGATTGTTCTCCCAGCTGATGAATTCCTTTGGTCGAGTAAACAAATTTTCCTAATCTTTCTGTTCAAGCGCCATCTAC” was tested, and the binding signal was 0.395 RPM ratio (pull-down/input). For “GATGATTGTTCTCCCAGCTGATGAATTTTGCCTGTCGAGTAAACAAATTTTCCTAATCTTTCTGTTCAAGCGCCATCTAC”, the binding signal was 5.62 RPM ratio (pull-down/input). In the case of “GATGATTGTTCTCCCAGCTGATGAATTTTCCCACTCGAGTAAACAAATTTTCCTAATCTTTCTGTTCAAGCGCCATCTAC”, the binding signal is reported as 0.213 RPM ratio (pull-down/input). With “GATGATTGTTCTCCCAGCTGATGAATTAATCTATTCGAGTAAACAAATTTTCCTAATCTTTCTGTTCAAGCGCCATCTAC” the binding signal was 0.398 RPM ratio (pull-down/input). In the case of “GATGATTGTTCTCCCAGCTGATGAATTGCTGCTCTCGAGTAAACAAATTTTCCTAATCTTTCTGTTCAAGCGCCATCTAC”, the binding signal is reported as 0.662 RPM ratio (pull-down/input). With “GATGATTGTTCTCCCAGCTGATGAATTGTTCCATTCGAGTAAACAAATTTTCCTAATCTTTCTGTTCAAGCGCCATCTAC” the binding signal was 0.579 RPM ratio (pull-down/input). In the case of “GATGATTGTTCTCCCAGCTGATGAATTTTGCGTGTCGAGTAAACAAATTTTCCTAATCTTTCTGTTCAAGCGCCATCTAC”, the binding signal is reported as 5.56 RPM ratio (pull-down/input). “GATGATTGTTCTCCCAGCTGATGAATTAGAATGTTCGAGTAAACAAATTTTCCTAATCTTTCTGTTCAAGCGCCATCTAC” was tested, and the binding signal was 0.671 RPM ratio (pull-down/input). “GATGATTGTTCTCCCAGCTGATGAATTGCAGTGCTCGAGTAAACAAATTTTCCTAATCTTTCTGTTCAAGCGCCATCTAC” was tested, and the binding signal was 0.811 RPM ratio (pull-down/input). With “GATGATTGTTCTCCCAGCTGATGAATTAGGATGTTCGAGTAAACAAATTTTCCTAATCTTTCTGTTCAAGCGCCATCTAC” the binding signal was 0.82 RPM ratio (pull-down/input). With “GATGATTGTTCTCCCAGCTGATGAATTTGCGGCATCGAGTAAACAAATTTTCCTAATCTTTCTGTTCAAGCGCCATCTAC” the binding signal was 1.14 RPM ratio (pull-down/input). For “GATGATTGTTCTCCCAGCTGATGAATTTTCGCACTCGAGTAAACAAATTTTCCTAATCTTTCTGTTCAAGCGCCATCTAC”, the binding signal was 0.504 RPM ratio (pull-down/input). In the case of “GATGATTGTTCTCCCAGCTGATGAATTGCTTTATTCGAGTAAACAAATTTTCCTAATCTTTCTGTTCAAGCGCCATCTAC”, the binding signal is reported as 1.09 RPM ratio (pull-down/input). For “GATGATTGTTCTCCCAGCTGATGAATTGCTGATGTCGAGTAAACAAATTTTCCTAATCTTTCTGTTCAAGCGCCATCTAC”, the binding signal was 0.843 RPM ratio (pull-down/input). For “GATGATTGTTCTCCCAGCTGATGAATTTATGATGTCGAGTAAACAAATTTTCCTAATCTTTCTGTTCAAGCGCCATCTAC”, the binding signal was 3.91 RPM ratio (pull-down/input). “GATGATTGTTCTCCCAGCTGATGAATTGCATTCCTCGAGTAAACAAATTTTCCTAATCTTTCTGTTCAAGCGCCATCTAC” was tested, and the binding signal was 3.39 RPM ratio (pull-down/input). In the case of “GATGATTGTTCTCCCAGCTGATGAATTAAAGCTGTCGAGTAAACAAATTTTCCTAATCTTTCTGTTCAAGCGCCATCTAC”, the binding signal is reported as 0.47 RPM ratio (pull-down/input). For “GATGATTGTTCTCCCAGCTGATGAATTTATTTGGTCGAGTAAACAAATTTTCCTAATCTTTCTGTTCAAGCGCCATCTAC”, the binding signal was 6.15 RPM ratio (pull-down/input). In the case of “GATGATTGTTCTCCCAGCTGATGAATTCGCGGCATCGAGTAAACAAATTTTCCTAATCTTTCTGTTCAAGCGCCATCTAC”, the binding signal is reported as 0.76 RPM ratio (pull-down/input). For “GATGATTGTTCTCCCAGCTGATGAATTTAGTGGGTCGAGTAAACAAATTTTCCTAATCTTTCTGTTCAAGCGCCATCTAC”, the binding signal was 1.06 RPM ratio (pull-down/input). With “GATGATTGTTCTCCCAGCTGATGAATTTTATTTGTCGAGTAAACAAATTTTCCTAATCTTTCTGTTCAAGCGCCATCTAC” the binding signal was 6.21 RPM ratio (pull-down/input). With “GATGATTGTTCTCCCAGCTGATGAATTGAGCGCATCGAGTAAACAAATTTTCCTAATCTTTCTGTTCAAGCGCCATCTAC” the binding signal was 1.34 RPM ratio (pull-down/input). In the case of “GATGATTGTTCTCCCAGCTGATGAATTCTCCCGTTCGAGTAAACAAATTTTCCTAATCTTTCTGTTCAAGCGCCATCTAC”, the binding signal is reported as 0.247 RPM ratio (pull-down/input). “GATGATTGTTCTCCCAGCTGATGAATTTTTGTGCTCGAGTAAACAAATTTTCCTAATCTTTCTGTTCAAGCGCCATCTAC” was tested, and the binding signal was 0.442 RPM ratio (pull-down/input).

Source: paper PMC12820563, “FoxP3 forms a head-to-head dimer in vivo and stabilizes its multimerization on adjacent microsatellites”
